Measured values from PubChem BioAssay.

Test: probe aShh binding to arrayed compounds – biochemical, biotinylated probe, 635/667 nm fluorescence, primary screen (AID 1114);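 also: probe is biotin-labelled aShh protein from a stem cell growth factor screen; measures binding of labelled protein to compounds printed on the slide; score merges feature fluorescence at 667 nm with signal-to-noise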
Conditions: small-molecule microarray, higher = more signal

Row | SMILES | composite z-score
1 | CC(C)(C)OC(=O)CC[C@]1(C(=O)NCCN2CCOCC2)N=C(c2ccc(OCCCO)cc2)O[C@H]1c1ccccc1 | -0.153
2 | C=CC[C@@]12N=C(c3ccc(OCCCO)cc3)O[C@@H]1c1ccccc1N(CCS(=O)(=O)c1ccccc1)C2=O | 0.147
3 | CCOC(=O)C[C@H]1[C@H](OC(=O)c2ccccc2-c2ccccc2)[C@@H](NC(=O)CC(C)C)c2cc(OCCCO)ccc2N1C(=O)c1ccc2ccccc2n1 | -0.0769
4 | COc1ccc(C(O)C2C=CC3C(=O)N(c4ccccc4)C(=O)C3N2Nc2ccccc2)cc1OCc1ccccc1 (stereo not given) | 0.123
5 | NCCCCCNC(=O)[C@@H]1C[C@@H]2C(=O)N[C@@H](CCCCN)C(=O)N2[C@@H]1c1cccc(OCCO)c1 | 0.241
6 | CCCCC(CC)C(O)C1C=CC2C(=O)N(c3ccccc3)C(=O)C2N1Nc1ccc([N+](=O)[O-])cc1 (stereo not given) | -0.258
7 | CC(C)(C)OC(=O)CC[C@]1(C(=O)O)N=C(c2ccc(OCCCO)cc2)O[C@H]1c1ccccc1CN=[N+]=[N-] | 0.0668
8 | C=C(/C(=C/C[C@@H](OC(=O)c1ccncc1)c1ccccc1OCCO)c1cc(C(=O)OC)ccc1OC)C(C)C | 0.3
9 | O=C1O[C@@H](c2ccccc2)[C@@H](c2ccccc2)N2[C@@H](c3ccccc3OCCO)[C@]3(C(=O)Nc4ccccc43)[C@@H](C(=O)NC[C@H](O)c3ccccc3)[C@H]12 | 0.0557
10 | COCCOC(=O)N1C(=O)[C@@]2(c3cc(C#CC4(O)CCCCCC4)ccc31)[C@H](c1ccccc1OCCO)N1[C@H](c3ccccc3)[C@H](c3ccccc3)OC(=O)[C@H]1[C@@H]2C(N)=O | 0.337
